# Source: ChEMBL document CHEMBL3433997, “St. Jude Leishmania screening dataset” (2016)
# Target: Hexose transporter 1 (Plasmodium falciparum) (UniProt O97467)
# Experiment: ST_JUDE_LEISH: Cytotoxicity at 2uM final concentration against transgenic Leishmania Mexicana promastigotes LmPfHT that are glucose transport deficient and complemented with the Plasmodium falciparum hexose transporter. Activity is measured by DNA content using SYBR green in vitro
# Type: functional
row,SMILES,inhibition
1,CCN(CC)CCN(Cc1ccc(-c2ccc(C(F)(F)F)cc2)cc1)C(=O)Cn1c(CCc2ccc(F)c(F)c2F)nc(=O)c2ccccc21,7.31%
2,Cc1cnc(-c2ccc(NC(=O)c3coc4ccc(N5CC(C)N(C)C(C)C5)cc34)cc2)o1 (stereo not given),1.55%
3,O=C(Nc1cc(Cl)cc(Cl)c1)c1cc(Cl)c(=O)n(Cc2ccc(Cl)cc2)c1,5.94%
4,COc1ccc2c(c1C1CCN(CCCCNC(=O)c3ccc(-c4ccc(Cl)cn4)cc3)CC1)CCCC2,2.74%
5,COc1ccc(NC(C)C(=O)Nc2ccc(Br)cc2)cc1S(=O)(=O)N1CCCCC1 (stereo not given),1.34%
6,CNCCNc1nccc(N2CCc3ncnc(Nc4ccc(OCc5cccc(F)c5)c(Cl)c4)c3C2)n1,5%
7,O=C(CN1CCN(C(=O)c2ccco2)CC1)Nc1ccccc1Br,-1.64%
8,CN1CCCN(Cc2cccc(-c3cccc(NC(=O)c4cccc(C#N)c4)c3)c2)CC1,11.4%
9,CCOC(=O)c1ccc(NCc2ccccn2)cc1,3.01%
10,Cc1ccc(NC(=S)NC2CCN(CCCCCNC(=O)/C=C/c3ccc(Cl)c(Cl)c3)CC2)cc1Cl,-0.31%
11,CCS[C@@H]1O[C@H](COC(=O)c2ccccc2)[C@H](OC(=O)c2ccccc2)[C@H](OC(=O)c2ccccc2)[C@H]1OC(=O)c1ccccc1,4.06%
12,COc1ccc(-c2ccc(CNCc3ccccc3)cc2)cc1S(=O)(=O)NCCN1CCCC1,1.92%
13,COc1cc(NCC(O)CNc2cc(OC)c3ccccc3n2)nc2ccccc12,12.5%
14,COc1cccc(NC(=O)Nc2c(-c3cccc(C(F)(F)F)c3)c(C(F)(F)F)nn2C)c1,1.76%
15,CC(C)N(CCOc1ccc2c(c1)N(C(=O)Nc1cc(Br)cc(C(F)(F)F)c1)CC2)C(C)C,2.23%
16,O=C1CN(C(=O)CCC2CCCC2)C(c2ccc(F)cc2)c2cc(F)ccc2N1 (stereo not given),3.45%
17,Clc1ccc(Nc2nc3ccc(Cl)cc3nc2Nc2ccc(Cl)cc2)cc1,6.73%
18,FC(F)(F)c1ccc(COc2cc(Cl)ccc2Cn2ccnc2)cc1,9.99%
19,O=C(NCCN1CCOCC1)c1ccc(N2CCC(Oc3ccc4ccccc4c3)CC2)nc1,6.04%
20,Cc1cc(=NN=Cc2ccc(F)cc2)c2cccc(C)c2[nH]1,2.28%

row,SMILES,inhibition
1,COc1ccc(NC(=O)c2ccc(Br)c(C)c2)cc1N1CCN(CCCc2c[nH]c3ccccc23)CC1,-0.68%
2,CCSc1ccccc1CON1C(=N)N=C(N)NC1(C)C,19.1%
3,COc1c(C2CCN(CCCCNC(=O)c3ccc(-c4ccc(Cl)cc4)c(OCC(N)=O)c3)CC2)ccc2c1CCCC2,3.3%
4,Cc1cc(N[C@@H](Cc2ccccc2)C(=O)NCc2cccc(F)c2)nc(NCCc2ccc(F)cc2)n1,2.55%
5,COc1cc(NC(=O)/C=C/c2ccc(-c3ccccc3)cc2)ccc1OCCN(C(C)C)C(C)C,55.8%
6,COc1cc(Cl)c(C)cc1-n1cc(C(=O)c2cc(Br)ccc2O)cc(C#N)c1=O,-1.65%
7,Cc1ccccc1C1CCN(C2CCC(NC(=O)/C=C/c3cccc(Cl)c3Cl)CC2)CC1 (stereo not given),1.26%
8,CC1(C)CN(CCC2CCC(NC(=O)/C=C/c3ccccc3F)CC2)Cc2ccc(C#N)cc21 (stereo not given),1%
9,Cn1cc(C2CCN(CCCCNC(=O)c3ccc(C(=O)Nc4ccc(C#N)cc4)cc3)CC2)c2ccccc21,7.5%
10,COc1cccc(C=Cc2nc(=O)c3ccccc3o2)c1OC,0.32%
11,CCN1CCN(CCNc2c3ccccc3nc3ccccc23)CC1,80.6%
12,CN(C)CCN(C)Cc1nc(-c2ccc3c(Nc4ccc(Oc5ccccc5)cc4)ccnc3c2)cs1,3.38%
13,O=C(Nc1ccccc1-c1nc2ccccc2s1)C(Cl)(Cl)Cl,1.24%
14,N#Cc1ccc(-c2ccc(C(=O)NC3CCN(CCN4CCC(c5cn(CCOC6CCCCO6)c6ccccc56)CC4)CC3)cc2)cc1 (stereo not given),6.81%
15,CCN(CC)CCOc1ccc(C(O)(C#CC(O)(c2ccc(Br)cc2)c2ccc(OCCN(CC)CC)cc2)c2ccc(Br)cc2)cc1 (stereo not given),5%
16,COc1ccc2c(=NN=Cc3cccc(Cl)c3)cc(C)[nH]c2c1,0.71%
17,CCNC(=O)Nc1ccc(N(C)c2ccnc(NC3CC3)n2)cc1,3.87%
18,CCN(CC)CCN(Cc1ccc(-c2ccc(C(F)(F)F)cc2)cc1)C(=O)Cn1c(CCC2CCCCC2)nc(=O)c2ccccc21,1.35%
19,CC(CCc1ccccc1)NCC(O)c1cccc([N+](=O)[O-])c1 (stereo not given),-2.9%
20,CCOc1ccc(C2CCN(CCCCNC(=O)c3ccc(NC(=O)c4ccc(Cl)cc4)cc3)CC2)c(Cl)c1,4.55%

# Target: Glucose transporter (Leishmania mexicana) (UniProt O61059)
# Experiment: ST_JUDE_LEISH: Cytotoxicity at 2uM final concentration against transgenic Leishmania Mexicana promastigotes LmGT2 that are glucose transport deficient and complemented with the L. Mexicana glucose transporter 2. Activity is measured by DNA content using SYBR green in vitro
# Type: functional
row,SMILES,inhibition
1,CCN(CC)CCN(Cc1ccc(-c2ccc(C(F)(F)F)cc2)cc1)C(=O)Cn1c(CCc2ccc(F)c(F)c2F)nc(=O)c2ccccc21,10.2%
2,Cc1cnc(-c2ccc(NC(=O)c3coc4ccc(N5CC(C)N(C)C(C)C5)cc34)cc2)o1 (stereo not given),0.74%
3,O=C(Nc1cc(Cl)cc(Cl)c1)c1cc(Cl)c(=O)n(Cc2ccc(Cl)cc2)c1,-0.15%
4,COc1ccc2c(c1C1CCN(CCCCNC(=O)c3ccc(-c4ccc(Cl)cn4)cc3)CC1)CCCC2,3.95%
5,COc1ccc(NC(C)C(=O)Nc2ccc(Br)cc2)cc1S(=O)(=O)N1CCCCC1 (stereo not given),1.93%
6,CNCCNc1nccc(N2CCc3ncnc(Nc4ccc(OCc5cccc(F)c5)c(Cl)c4)c3C2)n1,2.3%
7,O=C(CN1CCN(C(=O)c2ccco2)CC1)Nc1ccccc1Br,-3.97%
8,CN1CCCN(Cc2cccc(-c3cccc(NC(=O)c4cccc(C#N)c4)c3)c2)CC1,10.3%
9,CCOC(=O)c1ccc(NCc2ccccn2)cc1,2.96%
10,Cc1ccc(NC(=S)NC2CCN(CCCCCNC(=O)/C=C/c3ccc(Cl)c(Cl)c3)CC2)cc1Cl,-1.1%
11,CCS[C@@H]1O[C@H](COC(=O)c2ccccc2)[C@H](OC(=O)c2ccccc2)[C@H](OC(=O)c2ccccc2)[C@H]1OC(=O)c1ccccc1,2.02%
12,COc1ccc(-c2ccc(CNCc3ccccc3)cc2)cc1S(=O)(=O)NCCN1CCCC1,-1.36%
13,COc1cc(NCC(O)CNc2cc(OC)c3ccccc3n2)nc2ccccc12,4.93%
14,COc1cccc(NC(=O)Nc2c(-c3cccc(C(F)(F)F)c3)c(C(F)(F)F)nn2C)c1,0.37%
15,CC(C)N(CCOc1ccc2c(c1)N(C(=O)Nc1cc(Br)cc(C(F)(F)F)c1)CC2)C(C)C,1.38%
16,O=C1CN(C(=O)CCC2CCCC2)C(c2ccc(F)cc2)c2cc(F)ccc2N1 (stereo not given),0.37%
17,Clc1ccc(Nc2nc3ccc(Cl)cc3nc2Nc2ccc(Cl)cc2)cc1,7.3%
18,FC(F)(F)c1ccc(COc2cc(Cl)ccc2Cn2ccnc2)cc1,7.28%
19,O=C(NCCN1CCOCC1)c1ccc(N2CCC(Oc3ccc4ccccc4c3)CC2)nc1,6.12%
20,Cc1cc(=NN=Cc2ccc(F)cc2)c2cccc(C)c2[nH]1,3.02%

row,SMILES,inhibition
1,COc1ccc(NC(=O)c2ccc(Br)c(C)c2)cc1N1CCN(CCCc2c[nH]c3ccccc23)CC1,-0.4%
2,CCSc1ccccc1CON1C(=N)N=C(N)NC1(C)C,18.7%
3,COc1c(C2CCN(CCCCNC(=O)c3ccc(-c4ccc(Cl)cc4)c(OCC(N)=O)c3)CC2)ccc2c1CCCC2,5.11%
4,Cc1cc(N[C@@H](Cc2ccccc2)C(=O)NCc2cccc(F)c2)nc(NCCc2ccc(F)cc2)n1,1.36%
5,COc1cc(NC(=O)/C=C/c2ccc(-c3ccccc3)cc2)ccc1OCCN(C(C)C)C(C)C,23.4%
6,COc1cc(Cl)c(C)cc1-n1cc(C(=O)c2cc(Br)ccc2O)cc(C#N)c1=O,0.03%
7,Cc1ccccc1C1CCN(C2CCC(NC(=O)/C=C/c3cccc(Cl)c3Cl)CC2)CC1 (stereo not given),4.18%
8,CC1(C)CN(CCC2CCC(NC(=O)/C=C/c3ccccc3F)CC2)Cc2ccc(C#N)cc21 (stereo not given),1.48%
9,Cn1cc(C2CCN(CCCCNC(=O)c3ccc(C(=O)Nc4ccc(C#N)cc4)cc3)CC2)c2ccccc21,7%
10,COc1cccc(C=Cc2nc(=O)c3ccccc3o2)c1OC,0.45%
11,CCN1CCN(CCNc2c3ccccc3nc3ccccc23)CC1,79%
12,CN(C)CCN(C)Cc1nc(-c2ccc3c(Nc4ccc(Oc5ccccc5)cc4)ccnc3c2)cs1,2.65%
13,O=C(Nc1ccccc1-c1nc2ccccc2s1)C(Cl)(Cl)Cl,0.54%
14,N#Cc1ccc(-c2ccc(C(=O)NC3CCN(CCN4CCC(c5cn(CCOC6CCCCO6)c6ccccc56)CC4)CC3)cc2)cc1 (stereo not given),21.2%
15,CCN(CC)CCOc1ccc(C(O)(C#CC(O)(c2ccc(Br)cc2)c2ccc(OCCN(CC)CC)cc2)c2ccc(Br)cc2)cc1 (stereo not given),3.37%
16,COc1ccc2c(=NN=Cc3cccc(Cl)c3)cc(C)[nH]c2c1,-0.53%
17,CCNC(=O)Nc1ccc(N(C)c2ccnc(NC3CC3)n2)cc1,5.35%
18,CCN(CC)CCN(Cc1ccc(-c2ccc(C(F)(F)F)cc2)cc1)C(=O)Cn1c(CCC2CCCCC2)nc(=O)c2ccccc21,0.43%
19,CC(CCc1ccccc1)NCC(O)c1cccc([N+](=O)[O-])c1 (stereo not given),1.35%
20,CCOc1ccc(C2CCN(CCCCNC(=O)c3ccc(NC(=O)c4ccc(Cl)cc4)cc3)CC2)c(Cl)c1,1.92%
